Test results published in the supplement of paper PMC11482750.
± gives the standard deviation of the averaged measurements.

Compound: CCC/C=C/C=O [trans-2-hexenal]
Experiment: control-subtracted net OSN firing rate; higher = stronger neuronal activation
Settings: odorant dilution (vol/vol): 1/100
Description: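 Single sensillum recordings from olfactory sensory neurons. The neurons sit in the maxillary palp or antennal sensilla of D. melanogaster (wild type, mutants, or at1 empty-neuron lines expressing Or42a homologs or the A181D S307P mutant) and of four Scaptomyza species. Each odorant was given as a 1 s pulse from 20 µl loaded on filter paper at 1:100 vol/vol, diluted in mineral oil (γ-hexalactone in DMSO). Spikes were counted in a 0.5 s window starting 0.2 s after onset, background was subtracted, the count was doubled, and the mean solvent-control response was subtracted.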

Row | Target | control-subtracted net OSN firing rate [spikes/s]
1 | S. montana pb2b-like | 5.67 ± 5.1
2 | S. montana pb1b-like | -11.3 ± 8.9
3 | S. montana pb3a-like | 3 ± 5.5
4 | Or67dGal4, UAS-Sfla Or42a2 at1 | 3.14 ± 12
5 | S. flava pb1a-like | 152 ± 26
6 | Or67dGal4, UAS-Sfla Or42a3 at1 | 144 ± 32
7 | Canton-S (D. melanogaster) pb1b | -5.33 ± 9
8 | S. hsui pb2a-like | 10 ± 12
9 | Or67dGal4, UAS-Sfla Or42a4 at1 | 179 ± 43
10 | S. flava pb2a-like | 1.67 ± 6.6
11 | S. montana pb1a-like | 145 ± 34
12 | S. pallida pb1a-like | 103 ± 25
13 | S. hsui pb2b-like | 15 ± 15
14 | S. montana pb3b-like | 8.33 ± 8.7
15 | S. pallida pb3b-like | -10 ± 14
16 | Or67dGal4, UAS-Spal Or42a at1 | 205 ± 10
17 | S. hsui pb1b-like | -16.3 ± 10
18 | S. pallida pb2a-like | 8.33 ± 6

Row | Target | control-subtracted net OSN firing rate [spikes/s]
19 | Canton-S (D. melanogaster) pb2b | 0.857 ± 11
20 | Or67dGal4, UAS-Dmel Or42a at1 | 110 ± 52
21 | S. pallida pb1b-like | -6.67 ± 7.2
22 | S. montana pb2a-like | 1 ± 8.5
23 | S. hsui pb3a-like | 147 ± 24
24 | S. flava pb2b-like | 15 ± 14
25 | S. flava pb3b-like | 26 ± 42
26 | S. hsui pb3b-like | -5 ± 4.2
27 | S. flava pb3a-like | -3.33 ± 9.6
28 | Canton-S (D. melanogaster) pb2a | 4.86 ± 9.6
29 | Canton-S (D. melanogaster) pb1a | 124 ± 31
30 | S. hsui pb1a-like | 115 ± 18
31 | Canton-S (D. melanogaster) pb3b | -0.833 ± 5.7
32 | S. pallida pb3a-like | 109 ± 24
33 | Canton-S (D. melanogaster) pb3a | 0.167 ± 5.6
34 | S. flava pb1b-like | -17.7 ± 8.2
35 | S. pallida pb2b-like | 6.67 ± 10
